pPAFAH inh: inhibitors of human plasma PAF acetylhydrolase (pPAFAH) | Q13093 | recombinant pPAFAH, FP-rhodamine probe fluorescence polarization | inhibition, % at 3.39 µM | 330,000 tested, 1.5% active | AID 463082;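 active = inhibition above the mean inhibition across the screen plus 3 SD, cut at about 25% in these data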;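 also: inhibitors block binding of the rhodamine activity-based probe so polarization drops; 0% = enzyme with DMSO and 100% = wells lacking pPAFAH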
PAFAH1B3 FP inh: PAFAH1B3 (human) inhibition; 340,000 tested, 0.28% active; recombinant PAFAH1B3, FP-rhodamine probe, fluorescence polarization; Q15102; AID 492972; inhibition, % at 3.39 µM;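 active = inhibition above the screen-wide average of all tested compounds plus 3 SD, cut at about 25% in these data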;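 also: 0% = enzyme with DMSO only and 100% = wells lacking PAFAH1B3 protein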
DAGLB inhibitor: diacylglycerol lipase beta (human) inhibition. Q8NCG7. HEK293T DAGLB membrane lysate, EnzChek fluorogenic substrate. inhibition, % at 5.17 µM. 340,000 tested, 0.059% active. AID 504411; in the data active = inhibition above about 34%;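 also: 0% = enzyme with vehicle and 100% = wells lacking enzyme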
ATG4B inh: blocks human ATG4B protease cleavage of LC3 substrate; Q9Y4P1; ATG4B cleavage of LC3-PLA2, NBD-HPC fluorescence, 1 h; inhibition, % at 8.33 µM; 340,000 tested, 0.51% active; AID 504462; in the data active = inhibition above about 40%
Target sequence (Q9Y4P1 whole entry, looked up): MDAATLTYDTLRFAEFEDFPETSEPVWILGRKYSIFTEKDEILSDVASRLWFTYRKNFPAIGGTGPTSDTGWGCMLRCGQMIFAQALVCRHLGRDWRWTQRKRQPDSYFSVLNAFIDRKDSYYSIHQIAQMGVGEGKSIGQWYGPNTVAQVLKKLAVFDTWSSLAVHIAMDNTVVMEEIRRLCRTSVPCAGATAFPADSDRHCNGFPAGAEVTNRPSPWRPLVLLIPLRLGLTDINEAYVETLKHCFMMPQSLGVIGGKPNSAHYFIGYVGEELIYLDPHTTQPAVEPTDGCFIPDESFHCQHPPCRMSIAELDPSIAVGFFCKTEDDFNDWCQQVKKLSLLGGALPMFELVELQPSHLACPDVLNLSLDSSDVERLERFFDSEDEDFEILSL
PAFAH2 inh: PAFAH2 (human) inhibition; recombinant PAFAH2, FP-rhodamine activity probe, fluorescence polarization; inhibition, % at 3.39 µM; 340,000 tested, 0.99% active;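 active = inhibition above the mean over all tested compounds plus 3 SD, cut at about 30% in these data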;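 also: inhibitors block probe labeling of enzyme so polarization drops; 0% = enzyme with DMSO and 100% = wells lacking PAFAH2 protein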
PAFAH1B2 FP inh: PAFAH1B2 (human) inhibition | recombinant PAFAH1B2, FP-rhodamine activity probe, fluorescence polarization | 340,000 tested, 1.2% active | inhibition, % at 3.39 µM;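 active = inhibition above the mean of all tested compounds plus 3 SD, cut at about 24% in these data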;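 also: 0% = enzyme with DMSO and 100% = wells lacking PAFAH1B2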
Target sequence (P68402 whole entry, looked up): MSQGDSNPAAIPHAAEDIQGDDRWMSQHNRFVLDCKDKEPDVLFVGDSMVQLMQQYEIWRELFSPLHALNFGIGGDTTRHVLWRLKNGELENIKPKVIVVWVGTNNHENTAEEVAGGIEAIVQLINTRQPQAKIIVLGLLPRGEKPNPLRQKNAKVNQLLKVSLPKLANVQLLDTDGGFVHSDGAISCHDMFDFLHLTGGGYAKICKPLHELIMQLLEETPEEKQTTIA
pPAFAH confirm: pPAFAH (human) inhibition, confirmed | shares compounds with pPAFAH inh | recombinant pPAFAH, FP-Rh probe fluorescence polarization | inhibition, % at 3.39 µM | 2,300 tested, 72% active | AID 463230;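 active = mean inhibition of the triplicate above the hit cutoff set for the earlier primary screen, cut at about 25% in these data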;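 also: 0% = enzyme with DMSO and 100% = wells lacking pPAFAH enzyme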
* hit, by the source's call; / = no result given. This is a sample that favours compounds with a hit; in the whole collection about 3% have one here.

SMILES	pPAFAH inh	PAFAH1B3 FP inh	DAGLB inhibitor	ATG4B inh	PAFAH2 inh	PAFAH1B2 FP inh	pPAFAH confirm
CCNc1ccc(Br)cc(C(=O)/C=C/c2c(Cl)cccc2Cl)c1=O	44*	6	19	34	36*	1	28*
CCC(C)N(C(=O)CSc1nc2ccc(OC)cc2[nH]1)C1CCS(=O)(=O)C1 (stereo not drawn)	6	8	-2	-2	3	4	/
COc1ccc(Br)cc1CNc1ccc(O)cc1	37*	13	6	0	0	6	10
CCCCNC(=O)c1sc(=S)n2c1[nH]c(=O)c1ccc(C(=O)NCCc3ccc(OC)c(OC)c3)cc12	40*	18	1	-9	12	20	42*
COc1cccc(CNC(=O)COC(=O)c2cccc(S(=O)(=O)N3CCN(C(C)=O)CC3)c2)c1	16	3	0	-7	17	3	/
COc1ccc(Cl)cc1C(=O)NNC(=O)c1[nH]c(C)c(C(C)=O)c1C	54*	10	-1	-2	5	-2	7
CCCCOc1[nH]c2nc(-c3ccco3)n(Cc3ccco3)c(=N)c2c1C#N	57*	-3	2	-5	29	12	15
O=C(O)CCNc1ccc(NCCC(=O)O)c2c1C(=O)c1ccccc1C2=O	62*	25	1	2	46*	16	19
CN(C(=O)COC(=O)c1ccc(Cl)c(S(=O)(=O)NCc2ccccc2)c1)C1CCS(=O)(=O)C1 (stereo not drawn)	/	1	0	0	5	34*	/
COc1ccc(/C=N\NC(=O)c2cc(O)c(O)c(O)c2)cc1COc1ccc(C(=O)OCC(C)C)cc1	85*	26*	12	15	31*	13	87*
O=c1cc(-c2ccccc2)oc2ccc3ccccc3c12	/	/	-23	/	/	/	/
Cc1ccc(N(C)S(=O)(=O)c2csc(C(N)=O)c2)cc1C	0	-1	2	-7	0	6	/
Cc1ccc(NC(=O)C(C)OC(=O)CCC2CCCCC2)cc1 (stereo not drawn)	43*	6	-8	11	3	7	8
Cc1c(C(c2ccccc2O)c2c(C)n(C)n(-c3ccccc3)c2=O)c(=O)n(-c2ccccc2)n1C	6	12	4	-1	-5	4	/
COc1cc(NS(=O)(=O)c2ccc(C)cc2)c2c(c1N)C(=O)c1ccccc1C2=O	/	/	11	/	/	/	/
Cc1ccc(NC(=O)c2ncn(CCCN[C@H](C)c3cccc4ccccc34)n2)cc1C	/	3	-3	-22	-7	3	/
O=[N+]([O-])c1ccc(N/N=C/c2cccc(O)c2O)c(S(=O)(=O)N2CCOCC2)c1	45*	4	13	-4	-14	-8	57*
CCN1CCN(c2ccc(S(=O)(=O)N3CCCCC3)cc2NC(=O)/C=C/c2ccc(OC)c(OC)c2)CC1	-3	-2	2	-20	10	-8	/
Cc1cc(C)c(S(=O)(=O)/N=C2\C=CC(=O)C(Cl)=C2)c(C)c1	65*	12	16	38	31*	6	57*
Cc1cc(C(=O)O)ccc1N/C=C1\CCCC(C)C1=O (stereo not drawn)	-2	1	0	-4	5	2	/
Cc1oc2c(c1C(=O)c1ccccc1)C(=O)C(=O)c1ccccc1-2	36*	16	2	13	34*	6	25*
O=C(Nc1ccc(S(=O)(=O)Nc2nccs2)cc1)c1ccc(=O)[nH]c1	39*	30*	0	-1	10	12	5
C[C@H](NC(=O)c1ccccc1)C(=O)N1CCC2(CC1)NCCc1[nH]cnc12	5	2	2	-2	1	0	/
Nc1cc2c(cc1O)CCCC2	31*	3	3	0	3	9	/
CCOC(=O)Cc1cc(=O)n(-c2nc3ccccc3s2)[nH]1	41*	4	13	26	31*	1	-3
SMILES	pPAFAH inh	PAFAH1B3 FP inh	DAGLB inhibitor	ATG4B inh	PAFAH2 inh	PAFAH1B2 FP inh	pPAFAH confirm
O=C(c1ccc2c(c1)N(Cc1cccc(Cl)c1)C(=O)c1ccccc1S2(=O)=O)N1CCN(c2ccccn2)CC1	1	11	4	8	-2	1	/
Oc1cccc(/C=N/NC(=S)NCCN2CCOCC2)c1O	41*	17	-3	-8	-1	7	6
O=C(CN1C(=O)CSC1=O)NCc1ccccc1	78*	1	-3	-14	-8	0	-7
O=[N+]([O-])c1cccc(S(=O)(=O)N2CCCCC2)c1	6	6	0	9	9	8	/
COc1cc2cc(Oc3ccc4ccc(=O)oc4c3)c(=O)oc2cc1O[C@@H]1O[C@H](CO)[C@@H](O)[C@H](O)[C@H]1O	50*	20	2	14	15	8	18
CC(C)c1ccc(N2C(=O)/C(=C/N(C)C)SC2=S)cc1	29*	12	2	22	11	15	/
Cc1[nH]n(-c2nc(-c3ccccc3F)cc(=O)[nH]2)c(=O)c1CCO	41*	-3	3	1	3	2	6
O=C(COC(=O)c1ccco1)NCc1ccc2c(c1)OCO2	-2	-1	-3	-4	14	2	/
O=C(N/N=C/c1cc(Cl)c(O)c(Cl)c1)c1cc2c(ccc3ccccc32)o1	61*	21	2	32	45*	36*	70*
O=C(c1ccc(CNS(=O)(=O)c2ccc(Br)cc2)cc1)N1CCCCC1	10	6	-2	-10	1	6	/
Cc1ccc(C(=O)COC(=O)c2ccccc2NC(=O)c2ccccc2)cc1[N+](=O)[O-]	-1	-1	-10	0	-4	2	/
O=C(COC(=O)c1nc(Cl)ccc1Cl)Nc1ccc(Cl)cc1	13	0	-6	5	-3	0	/
COc1ccc(CN2CCN(CCc3ccccc3)C(CCO)C2)c(Cl)c1OC (stereo not drawn)	-2	12	-2	1	-3	1	/
O=C(c1cc(COc2c(F)cccc2F)on1)N1CC[C@@H]2CCCC[C@H]2C1	/	/	-14	/	/	/	/
Cc1cccc(OC(C)C(=O)Nc2ccccc2C(=O)N2CCCCC2)c1 (stereo not drawn)	7	8	-1	1	3	-1	/
COc1ccc(OC)c(S(=O)(=O)Nc2c(C)n(C)n(-c3ccccc3)c2=O)c1	4	1	-2	8	0	1	/
N#Cc1c(-c2ccccc2Cl)noc1/C=C/Nc1ccc(C(=O)O)cc1	5	11	8	5	19	6	/
Cc1ccc2c(CC(=O)NCC3COc4ccccc4O3)coc2c1 (stereo not drawn)	37*	3	-6	-7	2	10	7
CC1Sc2ccc(S(=O)(=O)CCC(=O)Nc3ccc(C(C)C)cc3)cc2NC1=O (stereo not drawn)	16	4	1	-5	2	13	/
CC1CCC/C(=C\Nc2ccc(O)cc2)C1=O (stereo not drawn)	35*	1	6	-2	-2	0	3
CCCCC(=O)NC(c1ccc(Cl)cc1Cl)c1ccc2cccnc2c1O (stereo not drawn)	/	6	-13	-1	2	-2	/

Screening results: PubChem, several laboratories
